Measurements as given in the supplement of paper PMC12636033.
± gives the standard deviation of the averaged measurements. Whole data set: some 33,000 sequences, median “E-score (rank enrichment, -0.5 to 0.5)” near -0.0068, cut for the highest 2% near 0.24. What follows is part of a selection rich in the highest values, with near analogues and random picks from the rest.

Test system: muMax20 (Max(13-93) K31hArg/K57hArg, M65Nle)
Test: PBM 8-mer E-score (E-score (rank enrichment, -0.5 to 0.5)); higher = stronger preferential binding
Method: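 Protein binding microarray (universal PBM chip covering all 10-mers in fixed probe flanks) with chemically synthesized human Max(13-93) bHLH-LZ analogs (not full-length Max) bearing noncanonical residues (hArg, Tha, Aib, Nle at 65) and aromatic Cys staples. Read-out per 8-mer (and its reverse complement): E-score (rank-based enrichment, -0.5 to 0.5) and Z-score of median probe intensity.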

Sequence | PBM 8-mer E-score
GTTAAATA | 0.283 ± 0.032
CCGAAAGG | -0.0656 ± 0.13
TCAGGTAA | 0.0683 ± 0.047
TAAGAACA | 0.239 ± 0.0029
AACAAGAT | 0.22 ± 0.029
ACTGCAAA | 0.0247 ± 0.1
ACCACATG | 0.319 ± 0.077
AGTTGGGG | 0.0207 ± 0.062
TCGAAACA | 0.00709 ± 0.067
AATATTAC | 0.281 ± 0.066
ATAAACGA | 0.229 ± 0.033
CGGAGCAC | -0.157 ± 0.021
GTCTCTGA | -0.161 ± 0.093
CCGGTCGC | -0.276 ± 0.027
CGACGGTC | -0.172 ± 0.15
GATGATTA | 0.0475 ± 0.008
GCGTGTCA | 0.149 ± 0.2
GACAACAA | 0.125 ± 0.046
ACCTGGCG | -0.256 ± 0.014
ATGTTGTA | 0.284 ± 0.016
CGTCCTGC | -0.0779 ± 0.08
AATTGGGA | 0.239 ± 0.021
CGAATATC | -0.0375 ± 0.072
ACTACATC | 0.224 ± 0.007
ATGCATTC | 0.215 ± 0.1

Sequence | PBM 8-mer E-score
CATATTTC | 0.133 ± 0.0054
GGCTCCCA | -0.218 ± 0.099
ACATCGTA | 0.101 ± 0.015
GCCCCTAC | 0.00167 ± 0.035
GCTCGTTA | 0.0811 ± 0.07
AAGGATAA | 0.149 ± 0.041
ATAATACA | 0.281 ± 0.027
CACGGTTA | 0.00552 ± 0.11
ACTGTCTA | 0.0515 ± 0.052
AGACTAAT | -0.0591 ± 0.045
ACGTCTGA | -0.0769 ± 0.16
ATATGTGC | 0.121 ± 0.056
CATAGTCA | 0.05 ± 0.035
GATAATAC | 0.204 ± 0.073
ACATAATC | 0.0995 ± 0.051
AATGTTGT | 0.28 ± 0.01
TGTAAACA | 0.237 ± 0.0061
CGTCTAGC | -0.0301 ± 0.083
AGTGTGTA | 0.121 ± 0.0059
CTTGAGTC | -0.0129 ± 0.11
CAAGTCGC | -0.102 ± 0.035
CACCCCAA | 0.206 ± 0.015
AAATATAA | 0.218 ± 0.046
GTATGATA | 0.323 ± 0.069
TCAAGGGA | -0.065 ± 0.048

Sequence | PBM 8-mer E-score
ACAAAGCG | 0.0741 ± 0.0089
GCACCCCA | -0.0239 ± 0.0035
CCCGAACC | -0.159 ± 0.21
ACGTTTGG | -0.00749 ± 0.048
ACATGAAT | 0.24 ± 0.04
ACTATATA | 0.235 ± 0.028
ATGCATCG | 0.0165 ± 0.083
AGAAACAC | 0.00585 ± 0.032
TCTTGAAA | 0.0967 ± 0.01
ATGTGTAG | 0.239 ± 0.068
ACCGATCC | -0.277 ± 0.0028
AATGAACT | -0.00523 ± 0.086
CGGGCGAG | -0.112 ± 0.12
AACACGGT | -0.129 ± 0.055
TTGTACAA | 0.284 ± 0.073
TAATGCCA | 0.142 ± 0.036
GAAATACA | 0.132 ± 0.063
AGCATGTG | 0.276 ± 0.029
TGCAAGCA | -0.0637 ± 0.018
GTTGCGCA | -0.0795 ± 0.002
ATATCACG | 0.294 ± 0.068
AAATGTAA | 0.157 ± 0.049
AGATTCGG | -0.118 ± 0.032
CCCAAATA | 0.176 ± 0.061
GAATATTC | 0.195 ± 0.08

Sequence | PBM 8-mer E-score
ATGACTGG | -0.0322 ± 0.039
GCGTGACC | 0.0743 ± 0.024
GAGATGGC | 0.0296 ± 0.023
AAGTCACT | 0.24 ± 0.12
CATAAATG | -0.0552 ± 0.089
CTCTCTCA | -0.0954 ± 0.052
AACGTGAC | 0.155 ± 0.0051
AATCACAA | 0.172 ± 0.028
AATGACAC | 0.161 ± 0.056
TGGTACAA | 0.253 ± 0.084
ATCTGACC | 0.00987 ± 0.008
ACCACGTG | 0.477 ± 0.026
GAACGGGC | -0.0738 ± 0.11
CAATCGTA | 0.18 ± 0.038
ACCACTAG | 0.0698 ± 0.15
CAAACACG | 0.292 ± 0.006
AGGCACGA | 0.109 ± 0.032
GATTGTAA | 0.0589 ± 0.011
GCCTACGC | -0.109 ± 0.09
CGTCGGGC | -0.152 ± 0.008
ATCGGTTA | -0.0224 ± 0.05
GAAAACGA | 0.0327 ± 0.09
GTACCATA | 0.0347 ± 0.038
CCGGATAA | -0.0458 ± 0.13
AAGATTCC | 0.00605 ± 0.027

Sequence | PBM 8-mer E-score
GCCCCTGA | -0.179 ± 0.034
ACCTGTTG | 0.112 ± 0.12
ACCACGCG | 0.3 ± 0.11
ATTAGTAC | 0.0781 ± 0.08
ATAAAGAG | 0.181 ± 0.089
GGGCTTGA | -0.165 ± 0.025
AATTATTC | 0.101 ± 0.071
CCATCAGC | -0.0581 ± 0.017
CTCTTGAC | -0.0583 ± 0.0029
ATTTTGAG | 0.111 ± 0.012
ATCTGTAC | 0.157 ± 0.1
CAGAACTA | -0.169 ± 0.18
AATACACT | 0.188 ± 0.042
AAACATGG | 0.178 ± 0.064
ATTACAGA | 0.0555 ± 0.062
GCAATAAA | 0.0786 ± 0.0037
AAGTGATG | 0.129 ± 0.12
ACAGAATG | 0.088 ± 0.021
ATTGATCG | 0.103 ± 0.027
CACGTTTA | 0.0929 ± 0.011
CAATAACG | 0.0808 ± 0.07
ACATATTG | 0.11 ± 0.12
CCTGTCCA | -0.131 ± 0.17
CCATAGAC | -0.0388 ± 0.035
CTTTCAAA | 0.267 ± 0.044

Sequence | PBM 8-mer E-score
ACACGTGG | 0.446 ± 0.062
CCCGCACG | -0.0959 ± 0.058
ATTATTAA | 0.212 ± 0.035
AAAAACGG | -0.048 ± 0.14
CAAGCCAA | -0.034 ± 0.1
GTGTTGTA | 0.164 ± 0.016
GATGCACA | -0.00748 ± 0.045
AGCAGTAT | 0.109 ± 0.0063
AACGAGGT | -0.0494 ± 0.052
ATCAATTC | 0.172 ± 0.013
ACGTGCAA | 0.251 ± 0.095
GAGTCCAA | -0.159 ± 0.12
AACTATAA | 0.229 ± 0.044
ACCAGAAC | 0.0216 ± 0.026
CAAGCGCA | 0.284 ± 0.019
CGCAGGGA | -0.135 ± 0.074
CTGCCTTC | -0.136 ± 0.047
CGCGTGAC | 0.268 ± 0.12
GACGGTGC | -0.0722 ± 0.033
ATATAAAT | 0.308 ± 0.0047
AACAATAC | 0.319 ± 0.063
ATAATCAG | 0.32 ± 0.072
CACGTGCG | 0.462 ± 0.035
CCTTACGC | 0.0271 ± 0.0015
ATTGACCG | 0.0179 ± 0.099

Sequence | PBM 8-mer E-score
AGGATGCG | -0.118 ± 0.034
CGCGGGTA | -0.0475 ± 0.074
AGGGGAAG | -0.0693 ± 0.071
CTCCCGTA | 0.0488 ± 0.069
GTGCTAGA | 0.0749 ± 0.058
GTGGTAAC | 0.102 ± 0.049
CGAACCTC | 0.00719 ± 0.0044
CCACAGGG | -0.0979 ± 0.07
CAGCGGCG | -0.0966 ± 0.073
ATATCTTA | 0.0954 ± 0.0085
CCGGCCCG | -0.259 ± 0.054
GTTACCTA | 0.0231 ± 0.039
AACGTGCC | -0.0196 ± 0.033
ACATGCGC | 0.17 ± 0.0097
TATATATA | 0.228 ± 0.091
CAGACGCG | -0.145 ± 0.18
GAAGCCGC | -0.115 ± 0.058
ATAAAGAA | 0.264 ± 0.018
ATACTTTG | 0.107 ± 0.036
ACGATAGA | -0.0358 ± 0.083
CGGCCAAA | -0.227 ± 0.024
AGTATACA | 0.175 ± 0.1
